Paper PMC7819943, “Rice protein-binding microarrays: a tool to detect cis-acting elements near promoter regions in rice”
In all, about 39,000 sequences were measured (“fluorescence intensity (a.u.)”: median about 4,300, highest 2% from about 39,000 on). This excerpt belongs to a sample that is enriched for the highest values.

Each sequence was assayed against T1, OsSMF1 (Oryza sativa, UniProt Q6ZLB0 1-436) (assay: protein-binding microarray (RPBM); PBS, 2% BSA, 51.3 ng/ul salmon testes DNA, 50 uM zinc acetate, 200 nM TF, 25 C, 1 h; high values mean tight binding). Conditions: protein: recombinant; tags: N-terminal polyhistidine and DsRed monomer fusion (pET32a); chain copies: 2; label: CyDye5-dUTP incorporated in the synthesized complementary strand; 3' TTTTT single-stranded linker to array surface; dsDNA, one strand shown.
T1 sequence: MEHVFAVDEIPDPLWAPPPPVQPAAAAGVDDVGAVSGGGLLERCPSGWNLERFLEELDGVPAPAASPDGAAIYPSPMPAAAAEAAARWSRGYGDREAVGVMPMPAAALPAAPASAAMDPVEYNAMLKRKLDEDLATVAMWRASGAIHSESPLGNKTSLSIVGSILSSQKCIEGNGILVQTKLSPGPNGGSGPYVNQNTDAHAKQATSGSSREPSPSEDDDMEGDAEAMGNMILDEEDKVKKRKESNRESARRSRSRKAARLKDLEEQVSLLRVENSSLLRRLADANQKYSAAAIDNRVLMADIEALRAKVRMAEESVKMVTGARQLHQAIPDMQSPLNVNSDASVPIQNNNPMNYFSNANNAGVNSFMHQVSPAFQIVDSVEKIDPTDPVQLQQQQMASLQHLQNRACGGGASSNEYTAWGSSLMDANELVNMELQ
How it was run: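 For the binding signal, per-feature fluorescence intensity was read in arbitrary units on an Axon 4000B scanner. Before scanning, a 2% BSA-blocked custom Agilent array made double-stranded with Cy5-dUTP was washed after 1 h at 25 °C with 200 nM protein and 50 µM zinc acetate. The proteins were Ni–NTA-purified transcription factors with N-terminal polyhistidine and DsRed fusions, expressed in E. coli BL21-CodonPlus.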
For “GGATCCGGGCATCTGGCTGCCCCGCCGCCACTCCGCCTAGCGGAGTCACCTAGTGCAG”, the binding signal was 3330 fluorescence intensity (a.u.).
In the case of “TTGGTAGGTTCGACCTACTAGATTGTTGTTGATAATATAACGGAGTCACCTAGTGCAG”, the binding signal is reported as 51700 fluorescence intensity (a.u.).
In the case of “CTATGGCTCATGAGCCAAAATTCAAAAGGCTAACGTTGGCCGGAGTCACCTAGTGCAG”, the binding signal is reported as 43400 fluorescence intensity (a.u.).
“CCAGTTTTGTCCACGTGGCAGCTGACTCACGGTGGGACCCCGGAGTCACCTAGTGCAG” was tested, and the binding signal was 29200 fluorescence intensity (a.u.).
For “GCGGCTGAATTAATCTCCATCTGGCGAGCATCCACATCCTCGGAGTCACCTAGTGCAG”, the binding signal was 52300 fluorescence intensity (a.u.).
With “CCACCATGGCATGCCACGTCAACACACAGAGTGGGTTGGACGGAGTCACCTAGTGCAG” the binding signal was 17900 fluorescence intensity (a.u.).
In the case of “ATTGTTGACACTATGACTTTCTTACTTTGACCGCAATTTTCGGAGTCACCTAGTGCAG”, the binding signal is reported as 3720 fluorescence intensity (a.u.).
With “ACCAACGGCCCGAGTCCGACACACGTCTCACGCACGAGCACGGAGTCACCTAGTGCAG” the binding signal was 3910 fluorescence intensity (a.u.).
For “ATTCCTATCATTGGAGTATGTGTGCACGTCATTAGTGCCACGGAGTCACCTAGTGCAG”, the binding signal was 6500 fluorescence intensity (a.u.).
With “CGCGGCGGCGGCGGCGCGAAGGCACGTGGCACGGCGCCGCCGGAGTCACCTAGTGCAG” the binding signal was 3420 fluorescence intensity (a.u.).
“CTCTTTTCCCCATCTCACATACTGTGCCTTGCCTCCATAACGGAGTCACCTAGTGCAG” was tested, and the binding signal was 65200 fluorescence intensity (a.u.).
With “CCATCTTCATCTCCATATCTTCTCCTCCTCGCGTCGGCAGCGGAGTCACCTAGTGCAG” the binding signal was 3270 fluorescence intensity (a.u.).
For “GGCCAGCCGTGTAGGCGGAGGCACCACTCGGCGGCGACGGCGGAGTCACCTAGTGCAG”, the binding signal was 49900 fluorescence intensity (a.u.).
In the case of “CAATTCTACAATATGCCACTGAGTTTACCAAGTTATACAACGGAGTCACCTAGTGCAG”, the binding signal is reported as 4020 fluorescence intensity (a.u.).
“GAGAAAGGGTGTTGACGTGGCATCCTGACATGTGGGGTCCCGGAGTCACCTAGTGCAG” was tested, and the binding signal was 15100 fluorescence intensity (a.u.).
In the case of “AGCGTCGCGCCGCGCCACGCCACGCCACGCCACCCCACCACGGAGTCACCTAGTGCAG”, the binding signal is reported as 5830 fluorescence intensity (a.u.).
“TATACAAGTCAGCTGCTGCTCGATCTTGTCATGAGAGCCCCGGAGTCACCTAGTGCAG” was tested, and the binding signal was 5140 fluorescence intensity (a.u.).
For “TTGATGGAGATGGGAGTTGGTGCGGATGTCCTTGTCGCCCCGGAGTCACCTAGTGCAG”, the binding signal was 3200 fluorescence intensity (a.u.).
For “TGCACGCTGCGGCGTACGTCGCGTGCGCACACGGGAATTTCGGAGTCACCTAGTGCAG”, the binding signal was 3190 fluorescence intensity (a.u.).
For “AAGCTAGCGGTCACCCAGTCAGCTCACCCCGAGACGCACCCGGAGTCACCTAGTGCAG”, the binding signal was 4400 fluorescence intensity (a.u.).
With “ATGCTAACCAACTAAAATACTTTTCCATGTACCTTACAAGCGGAGTCACCTAGTGCAG” the binding signal was 60000 fluorescence intensity (a.u.).
In the case of “CCATCGCCGCCGCCCTCTTCTTCTTCTTCTTGCGAAGCAACGGAGTCACCTAGTGCAG”, the binding signal is reported as 19100 fluorescence intensity (a.u.).
In the case of “CAAGAGATAAGGAGCAATCGATCCAGCGTGGCGGCATGCACGGAGTCACCTAGTGCAG”, the binding signal is reported as 3470 fluorescence intensity (a.u.).
With “GACGGCGCGGTCGACCCGCCGTCTGCCACGTCAGCTTGCCCGGAGTCACCTAGTGCAG” the binding signal was 27400 fluorescence intensity (a.u.).
In the case of “TATGTGTTGACACCAAGGCTGACTCGGTTTTCGTCAAGGTCGGAGTCACCTAGTGCAG”, the binding signal is reported as 6530 fluorescence intensity (a.u.).
With “GGGTTGTGGTTGTTGTACGTTGTTGTTGACGGCGATGGTTCGGAGTCACCTAGTGCAG” the binding signal was 3460 fluorescence intensity (a.u.).
In the case of “GAGAGAGAGAGGGGACCAACTGAAAAGAGAGAGAAGCTAGCGGAGTCACCTAGTGCAG”, the binding signal is reported as 31200 fluorescence intensity (a.u.).
“ACCAAACATTACCTAATGCAATCGAACTATCGAAGACATGCGGAGTCACCTAGTGCAG” was tested, and the binding signal was 3700 fluorescence intensity (a.u.).
In the case of “CACGTAAGCGTCACGTCAATGCCACGTGGGACGGTGACCTCGGAGTCACCTAGTGCAG”, the binding signal is reported as 27900 fluorescence intensity (a.u.).
“CCATTCCCAAAAGCAAAGCGAACCTAAGCTCGCTTCGTCTCGGAGTCACCTAGTGCAG” was tested, and the binding signal was 21000 fluorescence intensity (a.u.).
With “CGCCGAGCTGCCACGCTCGCGTCGCGTCCAGATGCGCGCGCGGAGTCACCTAGTGCAG” the binding signal was 3680 fluorescence intensity (a.u.).
With “AAGGTGATAGGGTCTCAAGTACGTCATTATGAATGTAAATCGGAGTCACCTAGTGCAG” the binding signal was 3910 fluorescence intensity (a.u.).
In the case of “GCGGGCGCACGGGTGGGTGGTGTTCTGGGGCGGAGGCAGCCGGAGTCACCTAGTGCAG”, the binding signal is reported as 3310 fluorescence intensity (a.u.).
In the case of “CCTTTTCAATGTTCTTGTCATCACTGCTCGTGTCACCCGTCGGAGTCACCTAGTGCAG”, the binding signal is reported as 5650 fluorescence intensity (a.u.).
“AAACATCATATCAAATCTTTGGACATAGGTATAGAATATTCGGAGTCACCTAGTGCAG” was tested, and the binding signal was 8890 fluorescence intensity (a.u.).
“TGTTTTCTAATATTTACAATCAGATCCCTTGAGTGAGTCACGGAGTCACCTAGTGCAG” was tested, and the binding signal was 4150 fluorescence intensity (a.u.).
For “GTCAGCGCCAACTTACTTGGCGCTGAGGTTGTGCACCTCACGGAGTCACCTAGTGCAG”, the binding signal was 3160 fluorescence intensity (a.u.).
In the case of “TTCTATAGAAGCTTTCTCTCTTAAAACTCTACCAAAATTTCGGAGTCACCTAGTGCAG”, the binding signal is reported as 24000 fluorescence intensity (a.u.).
“TTCTTCGAGGACCACATGCGTGAGTGGATGACGGAGTTCCCGGAGTCACCTAGTGCAG” was tested, and the binding signal was 3950 fluorescence intensity (a.u.).
“GCATGCAGGGCATGGCGAGACGGTGACGTGCTCCAAGGCGCGGAGTCACCTAGTGCAG” was tested, and the binding signal was 4760 fluorescence intensity (a.u.).
In the case of “GATATGATTATTTATTTCTTTAAATGAAAATCATGTGTAACGGAGTCACCTAGTGCAG”, the binding signal is reported as 32500 fluorescence intensity (a.u.).
“TCACGGCCGCCTCCGCCATCTGCACAACCTCGCCGCCGCCCGGAGTCACCTAGTGCAG” was tested, and the binding signal was 65500 fluorescence intensity (a.u.).
With “CTCCTTGTCCACGTGGCGGCCTCCGATTCGCTGCCACCTCCGGAGTCACCTAGTGCAG” the binding signal was 23900 fluorescence intensity (a.u.).
“TACGTGTGTTGATTTCCGTGACATATGCATAAATTTCTTTCGGAGTCACCTAGTGCAG” was tested, and the binding signal was 3530 fluorescence intensity (a.u.).
With “TGTTAGAAAGTCTTATAATATAAAACGGAGGAAATATTTACGGAGTCACCTAGTGCAG” the binding signal was 6480 fluorescence intensity (a.u.).
“ATACAAAACTAGAAACAAGACATACCAACATCACAACATGCGGAGTCACCTAGTGCAG” was tested, and the binding signal was 26100 fluorescence intensity (a.u.).
In the case of “GGCTCGCAGAAAGGCGGACGACAAGGGCTCAGCAGGGTCACGGAGTCACCTAGTGCAG”, the binding signal is reported as 39500 fluorescence intensity (a.u.).
“AACCTGCTGTCCACTACAACGTCACATTTCAACAAATCCACGGAGTCACCTAGTGCAG” was tested, and the binding signal was 34200 fluorescence intensity (a.u.).
With “AAACCAAAACCAAACCGAAGCTTCCCCATCTCGCGTGAACCGGAGTCACCTAGTGCAG” the binding signal was 40800 fluorescence intensity (a.u.).
For “GCCTTCCCTTCCTTCCTCTGCCAATGGCCGCGCGTCAGCCCGGAGTCACCTAGTGCAG”, the binding signal was 3390 fluorescence intensity (a.u.).
With “GATGTTACGCGTGTAATGGTGTGTGCGTGTATATACTTTGCGGAGTCACCTAGTGCAG” the binding signal was 7330 fluorescence intensity (a.u.).
With “CATGTACACACCCACAGTCATCTGCTCATGTTTTCACGGTCGGAGTCACCTAGTGCAG” the binding signal was 3630 fluorescence intensity (a.u.).
“TTTAATTGTTCTGCGATTACGGTAGAAATAGATCGGGCTTCGGAGTCACCTAGTGCAG” was tested, and the binding signal was 3210 fluorescence intensity (a.u.).
In the case of “TATGAAATATCCCATCCTATCATAGATTATTATATTACGACGGAGTCACCTAGTGCAG”, the binding signal is reported as 26400 fluorescence intensity (a.u.).
